# A selection: hits, their analogues and other compounds. The true share with any hit is near 2.9%.
# MEKK3 PB1 HTS = modulators of MEKK3-MEK5 PB1 binding, primary screen, biochemical, wildtype MEKK3, multiplex bead flow cytometry, Alexa488-MEK5; binding response (% of control), % at 10 µM; actives 1.4% (n = 290,000); Mitogen-activated protein kinase kinase kinase 3 (Homo sapiens), Q99759; bead-based flow cytometry, Alexa488-MEK5 binding to MEKK3; actives lie on both sides; 0 = blocked by unlabeled MEK5, 100 = vehicle;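 active means binding response more than 3 SD above or below the average of its plate-row segment, actives on both sides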;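 further: Alexa488 bead fluorescence after subtracting the streptavidin-only scavenger bead signal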
# Target sequence (Q99759 whole entry, looked up): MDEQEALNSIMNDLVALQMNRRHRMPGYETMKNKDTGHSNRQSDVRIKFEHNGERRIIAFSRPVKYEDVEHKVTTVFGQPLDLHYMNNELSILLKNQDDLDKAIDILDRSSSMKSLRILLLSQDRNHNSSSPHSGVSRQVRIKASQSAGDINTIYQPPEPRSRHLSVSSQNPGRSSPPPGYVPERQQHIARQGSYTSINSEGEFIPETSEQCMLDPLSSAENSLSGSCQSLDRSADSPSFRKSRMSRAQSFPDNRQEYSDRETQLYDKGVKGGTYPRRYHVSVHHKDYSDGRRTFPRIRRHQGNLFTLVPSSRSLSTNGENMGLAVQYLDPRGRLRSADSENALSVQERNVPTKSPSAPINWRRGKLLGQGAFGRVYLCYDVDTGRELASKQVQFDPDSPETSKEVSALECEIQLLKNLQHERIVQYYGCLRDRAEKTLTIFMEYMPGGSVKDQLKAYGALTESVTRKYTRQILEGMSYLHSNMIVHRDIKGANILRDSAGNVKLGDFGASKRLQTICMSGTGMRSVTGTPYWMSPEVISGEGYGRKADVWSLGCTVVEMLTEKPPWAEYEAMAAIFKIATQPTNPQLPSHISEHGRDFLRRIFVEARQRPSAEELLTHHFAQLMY
# CRFBP-R2 agonist = agonists of CRF-BP/CRF-R2 complex, primary screen, cell-based, HEK293, calcium dye fluorescence, uHTS | activation, % at 13.2 µM | actives 0.46% (n = 350,000) | calcium dye fluorescence (FLIPR); percent of saturating CRF peptide response | CRF-binding protein / CRF receptor 2 complex (human);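 active means activation of at least 50%, plus an integration ratio under a set limit after plate pattern correction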;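 further: plate controls were neutral control wells without compound for no effect and CRF at EC100 for full effect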
# MEKK2mut PB1 HTS = MEK5 binding signal on mutant MEKK2 PB1, primary screen, biochemical, multiplex bead flow cytometry, Alexa488-MEK5; Alexa488-MEK5 binding to MEKK2 mutant; actives 0.35% (n = 290,000); percent response, % at 10 µM; in the data active means percent response above about 24%, passing the limit was not always enough
# MEKK2 WT-MEK5 = modulators of MEK5 binding to wildtype MEKK2, primary screen, biochemical, multiplex bead flow cytometry, Alexa488-MEK5; actives 1.1% (n = 290,000); Mitogen-activated protein kinase kinase kinase 2 (Homo sapiens), Q9Y2U5; AID 1531, 2009; Alexa488-MEK5 binding to MEKK2 WT; actives lie on both sides; binding response (% of control), % at 10 µM; in the data active means binding response below about 67% or above about 130%
# CRFR2-BP antag = antagonists of CRF-BP/CRF-R2 complex, primary screen, cell-based, HEK293, calcium dye fluorescence, uHTS | AID 588475, 2011 | CRF-induced calcium fluorescence | actives 0.59% (n = 350,000) | inhibition, % at 11.8 µM;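 active means inhibition of the ligand-induced calcium signal above about 50% at the single tested concentration, limit read from the data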
# ABCB6 inh 2 = ABCB6 transporter inhibitors, primary screen, K562-ABCB6 cells, flow cytometry, MLPCN library. AID 602162, 2011. fluorescence ratio to DMSO, % at 10 µM. actives 0.19% (n = 360,000). K562-ABCB6 porphyrin accumulation, 1 h; active compounds read low. ATP-binding cassette sub-family B member 6 (Homo sapiens), Q9NP58;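 active means fluorescence ratio to DMSO below 75%, the collection mean minus 3 SD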;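 further: signal is porphyrin accumulated inside mitochondria; 100% equals median channel fluorescence of DMSO control wells; lower ratio means ABCB6 inhibition with less porphyrin fluorescence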
# MEKK2wt confirm = modulators of MEK5 binding to wildtype MEKK2, confirmation, biochemical, single concentration, multiplex bead flow cytometry; shares compounds with MEKK3 PB1 HTS; Alexa488-MEK5 binding to MEKK2 WT; actives lie on both sides; binding response (% of control), % at 10 µM; actives 2.4% (n = 5,900); AID 1892, 2009; in the data active means binding response below about 16% or above about 210%; inactive means in between
# MEKK2mut confirm = mutant MEKK2 PB1-MEK5 binding signal retest – biochemical, single concentration, multiplex bead flow cytometry, confirmation | percent response, % at 10 µM | actives 2% (n = 5,900) | Alexa488-MEK5 binding to MEKK2 mutant | AID 1893, 2009 | shares compounds with MEKK3 PB1 HTS; in the data active means percent response mostly above about 71%, no sharp cut-off; inactive means mostly below about 38%;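 further: higher means compound restores mutant binding toward wildtype level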
# MEKK3-MEK5 inh = MEKK3 wild-type PB1 binding to MEK5, inhibitors, confirmation, biochemical, bead multiplex flow cytometry, single concentration, wildtype | AID 1894, 2009 | shares compounds with MEKK3 PB1 HTS | actives 1.8% (n = 5,900) | binding response (% of control), % at 10 µM | Alexa488-MEK5 binding to MEKK3; active compounds read low;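 active means binding response below 72% of control, or above a set upper limit, though filed actives all read lower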;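 further: 100% = DMSO only wells and 0% = binding blocked by excess unlabeled MEK5; lower values mean stronger disruption of MEK5 binding to MEKK3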
# The depositor's hits bear a star; i = inactive; · = no result given; [ ] = dose if it differs, or a comment.
SMILES,MEKK3 PB1 HTS,CRFBP-R2 agonist,MEKK2mut PB1 HTS,MEKK2 WT-MEK5,CRFR2-BP antag,ABCB6 inh 2,MEKK2wt confirm,MEKK2mut confirm,MEKK3-MEK5 inh
CC(C)(C)OC(=O)N1CCC(C(=O)Nc2cccc(C(=O)N3CCOCC3)c2)CC1,·,0,·,·,-3,96,·,·,·
Cn1c(=O)c(NCCO)c2c3c(cccc31)C(=O)c1ccccc1-2,104,865,3,98,i,91,·,·,·
Clc1ccc2nc(N3CCNCC3)nc(-c3ccccc3)c2c1,103,2,32,152*,-44,95,108,0,102
Cc1ccc(Nc2cc(C)nc(NCc3ccccc3)n2)cc1,116,-2,6,151*,-91,101,183,40,108
Cc1ccc(-c2cc(C(=O)Nc3nccs3)c3ccccc3n2)c(C)c1,152*,0,0,106,-42,91,105,-6,101
Cc1cc2nc(SCCOC(=O)Nc3ccccc3)nc(C)c2cc1C,106,5,3,107,-20,100,·,·,·
CCC(C)c1ccccc1NC(=O)COC(=O)c1ccc(N2CCCC2)c([N+](=O)[O-])c1 (stereo not drawn),132*,2,0,100,-32,102,104,1,106
CCC(CC)NC(=O)CON=C1c2ccccc2-c2ccccc21,146*,2,0,107,-23,96,99,-2,102
COc1cc(C=O)ccc1OCc1ccncc1,105,-3,4,105,-6,95,·,·,·
N#Cc1c(F)cccc1NCCCn1ccnc1,·,1,·,·,11,97,·,·,·
CC(C)C(=O)c1ccc(O)c(O)c1,70*[inhibitor],-2,-33,68,-5,94,106,12,104
CC(C)COC(=O)c1nnsc1NC(=O)Nc1ccccc1,76*[inhibitor],-1,-13,81,0,97,96,-6,103
Cc1[nH]c(-c2ccccn2)nc(=S)c1Cl,98,0,-2,98,9,103,·,·,·
Cc1ccc(CNC(=O)Cn2ccc3ccccc3c2=O)o1,0.0*[inhibitor],-1,-11,-3.0*[inhibitor],3,94,98,9,102
NC1=NC[C@H](CC2CCCCC2)N1CCc1cc(C(F)(F)F)cc(C(F)(F)F)c1,111,48,25*,156*,-21,97,127,4,97
Cc1ccc(/C=N/NC(=O)C(=O)N/N=C/c2ccc(C)o2)o1,91,-1,-2,89,36,95,·,·,·

# Assay outcomes (PubChem)
